# Source: publication PMC4336329 (PLoS ONE, 2015)
# Out of some 310,000 compounds screened, about 14,000 (4.5%) showed an effect of 50% or more. Effects have a minus sign here. The entries come from a sample that favours strong results as a whole. Where a SMILES comes first, the peptide text is derived from it. The star is where a group is joined. Cbz = O=C(OCc1ccccc1)*
# Molecular target: human ether-à-go-go-related gene (hERG) potassium channel (human, UniProt Q12809)
# Assay: primary screen, population patch clamp on CHO cells stably expressing hERG; higher = less effect of the substance
# 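Note: peak tail current of the secondary pulse compared with the same well before compound.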
# human ether-à-go-go-related gene (hERG) potassium channel, sequence (Q12809 whole entry, looked up): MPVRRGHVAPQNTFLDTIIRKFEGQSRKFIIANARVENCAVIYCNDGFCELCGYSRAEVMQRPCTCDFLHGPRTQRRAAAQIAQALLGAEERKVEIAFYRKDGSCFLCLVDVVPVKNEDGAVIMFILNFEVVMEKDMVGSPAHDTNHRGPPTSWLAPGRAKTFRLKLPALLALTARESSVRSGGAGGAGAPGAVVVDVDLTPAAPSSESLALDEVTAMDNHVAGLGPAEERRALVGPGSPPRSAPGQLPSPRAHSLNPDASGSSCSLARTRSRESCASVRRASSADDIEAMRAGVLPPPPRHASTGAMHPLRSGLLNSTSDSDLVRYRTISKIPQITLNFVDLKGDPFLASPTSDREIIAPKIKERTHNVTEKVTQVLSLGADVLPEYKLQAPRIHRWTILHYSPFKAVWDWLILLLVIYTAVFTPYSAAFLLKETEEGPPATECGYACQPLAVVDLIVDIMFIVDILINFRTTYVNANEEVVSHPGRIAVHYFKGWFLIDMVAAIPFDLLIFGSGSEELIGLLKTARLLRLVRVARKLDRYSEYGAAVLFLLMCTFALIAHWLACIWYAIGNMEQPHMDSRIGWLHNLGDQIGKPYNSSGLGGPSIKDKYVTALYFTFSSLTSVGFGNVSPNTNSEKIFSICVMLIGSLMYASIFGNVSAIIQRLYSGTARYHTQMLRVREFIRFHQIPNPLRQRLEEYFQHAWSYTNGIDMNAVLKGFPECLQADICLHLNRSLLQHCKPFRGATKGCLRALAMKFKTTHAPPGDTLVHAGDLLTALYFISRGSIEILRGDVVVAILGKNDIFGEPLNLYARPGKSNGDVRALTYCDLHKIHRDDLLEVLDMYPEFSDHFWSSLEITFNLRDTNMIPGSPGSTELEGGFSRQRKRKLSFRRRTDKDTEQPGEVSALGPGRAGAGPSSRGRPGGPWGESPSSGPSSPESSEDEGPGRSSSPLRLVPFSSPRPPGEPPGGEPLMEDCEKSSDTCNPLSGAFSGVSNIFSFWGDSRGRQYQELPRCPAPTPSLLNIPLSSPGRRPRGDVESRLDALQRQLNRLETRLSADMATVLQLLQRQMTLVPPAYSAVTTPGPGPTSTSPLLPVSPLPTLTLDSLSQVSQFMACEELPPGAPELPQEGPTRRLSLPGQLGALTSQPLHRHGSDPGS
row,SMILES,"hERG current change (%, negative = inhibition) at 10uM [%]"
1,O=C(OC1CCOC1=O)c1cncc(Br)c1 (centres unmarked),-15.7
2,O=C(CN1CCN(Cc2ccc(Cl)cc2)CC1)N/N=C/c1ccccc1F,-68.7
3,CCC(=O)Nc1cccc(-c2nc3ccc(C)cc3o2)c1,-13.4
4,CCC(C)Nc1nc(-c2ccccn2)nc2ccccc12 (centres unmarked),-50.2
5,CC(C)CCNC(=O)c1cc([N+](=O)[O-])ccc1N1CCOCC1,-17.1
6,O=C(c1cccc([N+](=O)[O-])c1)N1CCN(S(=O)(=O)/C=C/c2ccccc2)CC1,-64.3
7,O=C(Cn1cnc2ccccc21)Nc1ccc(F)c(F)c1,8.41
8,CCCOc1ccc(C(=O)OCCN(CC)CC)cc1N.Cl,-51.9
9,NC(=O)c1cc([N+](=O)[O-])ccc1NCc1ccccn1,-73.8
10,NC(=O)c1nsc(C(=O)N(Cc2cccnc2)C(C(=O)NCc2ccc(F)cc2)c2ccc(F)cc2)c1N (centres unmarked),0.71
11,CN(C(=O)c1ccccc1OCc1ccc(Cl)cc1)c1ccccc1,-7.03
12,Cc1ccc(OCC(=O)N2CCN(c3nnc(-c4ccccc4)c4ccccc34)CC2)cc1,-61.5
13,Cc1ccc(CNC(=O)c2ccc(C#CC(C)(C)O)s2)cc1,-3.51
14,OCCCc1cn(CC2CCCCC2)nn1,2.61
15,COc1ccc(-c2nc(C(=O)NCC3CCCO3)cc3c2[nH]c2ccccc23)cc1 (centres unmarked),-2.81
16,Cc1ccccc1NC(=O)Cn1c(C)nc2ccc(N)cc2c1=O,7.11
17,Cc1ccccc1Nc1nc(NCc2ccco2)c2ccccc2n1.Cl,-63.6
18,Cc1cc(Nc2ccc(F)cc2C)n2ncnc2n1,-4.78
19,COc1ccc(-n2c(SCC(=O)NCc3cccs3)nnc2-c2ccoc2C)cc1,-78
20,Cc1c(Cl)cccc1NC(=O)CSc1nc(=O)n(CCCN2CCOCC2)c2c1CCC2,-47.1
21,CCN(CC)c1cc(NCCO)c([N+](=O)[O-])c2nonc12,-25.1
22,Cc1csc(NC(=O)CSc2nnc(C)n2Cc2ccco2)n1,-1.85
23,Cc1oc(-c2ccccc2F)nc1CS(=O)(=O)CC(=O)N1CCc2ccccc21,12.4

row,SMILES,"hERG current change (%, negative = inhibition) at 10uM [%]"
1,O=C(O)CCC(NC(=O)C1CCCN1C(=O)OCc1ccccc1)C(=O)O (stereo not drawn) (Cbz-Pro-Glu-OH; configuration not given here),14
2,Cc1cc(C)cc(NC(=O)CSc2ncc(S(=O)(=O)c3ccccc3)c(=O)[nH]2)c1,13.6
3,COc1ccc(C(=O)COC(=O)/C=C/c2ccc(S(=O)(=O)Nc3cccc(S(N)(=O)=O)c3)cc2)cc1,4.88
4,CC(=O)N=c1scc(-c2ccccc2)n1-c1cccc(O)c1,7.32
5,CCOc1ccccc1N1CCN(Cc2cn[nH]c2-c2ccc(F)cc2)CC1,-72.3
6,Cc1nc2ncnn2c(N2CCN(C(=O)c3cccc(F)c3)CC2)c1C,-49.3
7,Cc1cc(C)nc(N2CCC(C(=O)NC3CCCCCC3)CC2)n1,-4.75
8,Cc1cn2c(N)c(/C=C3\C=Nc4ccccc43)c(=O)nc2s1,2.43
9,CN(Cc1cccc(Cl)c1)C(=O)C1CCC(=O)N(C2CC2)C1 (centres unmarked),1.31
10,COc1ccccc1N1CCN(C(=O)c2ccc([N+](=O)[O-])s2)CC1,-54.5
11,CCOC(=O)[C@H]1CCC[C@@H](NS(=O)(=O)c2ccc(NC(C)=O)cc2)C1,14.1
12,CC(=O)N(Cc1cc(=O)[nH]c2ccccc12)c1cccc(C)c1,-8.96
13,CCN(CC)C(=O)c1ccccc1NC(=O)c1ccccc1SC,-39.6
14,COc1ccc(NC(=O)CSc2nnc(NC(=O)C3CCC3)s2)c(OC)c1,12.6
15,Cc1ccc[n+](CC(=O)Nc2ccc([N+](=O)[O-])cc2)c1.[Cl-],10.9
16,O=S(=O)(Nc1cc(S(=O)(=O)N2CCOCC2)ccc1N1CCCC1)c1cccs1,-4.49
17,Cn1ncc(C#N)c1NC(=O)C1CC(c2ccc(Cl)c(Cl)c2)=NO1 (centres unmarked),-9.94
18,Fc1ccc(-n2cc(CNCCc3ccncc3)c(-c3ccccc3Cl)n2)cc1,-75.2
19,COc1ccc(Cl)cc1NC(=O)CN1CCN(Cc2ccccc2)CC1,-68.9
20,CCCNC(=O)c1cccc(NC(=O)C(C)C)c1,-25.4
21,COc1ccc(C(CNC(=O)c2cccc(S(=O)(=O)Nc3ccc(C)cc3)c2)N2CCCCC2)cc1 (centres unmarked),-30.7
22,Cn1cc(Cl)nc1C(O)c1ccccc1 (centres unmarked),7.21
23,COc1ccc(NC(=O)c2ccc3c(c2)OCCO3)cc1OC,9.47

row,SMILES,"hERG current change (%, negative = inhibition) at 10uM [%]"
1,Cl.O=S(=O)(NCCN1CCOCC1)c1cccc(C(F)(F)F)c1,5.32
2,Cc1cccn2c(=O)c3cc(S(=O)(=O)c4ccccc4)c(=N)n(Cc4ccco4)c3nc12,-0.654
3,O=C(CC1C(=O)NCCN1Cc1ccc(-c2ccccc2)cc1)NCCOc1cccnc1 (centres unmarked),-25.9
4,CN(C)S(=O)(=O)c1ccc2nnn(OCC(=O)NC34CC5CC(CC(C5)C3)C4)c2c1,-51.7
5,Brc1cccc(-c2nnc3sc(CN4CCCCC4)cn23)c1,-11
6,CC1C(c2ccccc2)=NNc2nc3c(c(=O)n(C)c(=O)n3C)n21 (centres unmarked),3.99
7,CN(C)S(=O)(=O)c1ccc(NC(=O)N2CCN(c3cccc(C(F)(F)F)c3)CC2)cc1,7.83
8,FC(F)(F)c1ccc(CNCCc2ccc3c(c2)OCO3)cc1.O=C(O)C(=O)O,-60.3
9,O=C(O)Cc1ccc(NS(=O)(=O)c2ccccc2Cl)cc1,24.4
10,COc1ccccc1/C=N/NC(=O)CC(=O)NCc1ccccc1,-2.25
11,Cc1nn(C)c(C)c1S(=O)(=O)N(CC(=O)NCCCOC(C)C)c1ccc(C(C)C)cc1,-69.6
12,N=c1c2c(-c3ccccc3)c(-c3ccccc3)oc2ncn1Cc1ccco1,0.861
13,Cc1cc(NCc2ccccn2)n2nc(C)c(-c3ccc(Cl)cc3)c2n1,14.2
14,Nc1nnn(CC(=O)N/N=C/c2cccc(Cl)c2)n1,4.76
15,Cc1ccc(C(=O)C[n+]2cc(-c3ccc(C)cc3)n3c2CCCCC3)cc1.[Br-],-53.1
16,Cc1csc(NC(=O)c2cccnc2)n1,13.5
17,CCN1C(=O)Nc2cccc3cccc1c23,1.65
18,Cc1cc(S(=O)(=O)N2CCCC(C)C2)ccc1-n1cnnn1 (centres unmarked),5.72
19,c1ccc2[nH]c(CSc3nnc(-c4ccncc4)o3)nc2c1,-24.8
20,Cn1cc([C@@H]2C[C@H]3CN(Cc4cccc(Cl)c4)C(=O)[C@]34CCCN24)c2ccccc21,-72.7
21,Cc1c(/C=N/O)c2ccccc2n1C,5.39
22,O=C(CCSCc1cccc(Cl)c1)NCCc1ccc(Cl)cc1,4.09
23,CC(C)C[C@@H](C(=O)NC1CC1)N1C(=O)N2CCc3c([nH]c4ccccc34)[C@@]2(C)C1=O,-15

row,SMILES,"hERG current change (%, negative = inhibition) at 10uM [%]"
1,Cc1ccc(NC(=O)c2cccc(S(=O)(=O)N(C)C3CCCCC3)c2)nc1,-34.7
2,COc1ccc(C)cc1NC(=O)C(NCC(O)c1ccccc1)c1ccccc1.O=C(O)C(=O)O (centres unmarked),-21.7
3,Fc1ccc(CNC2CCN(Cc3ccccc3)CC2)cc1,-65.3
4,CSc1ccccc1C(=O)N1CCC(CCC(=O)NCc2ccc(F)cc2)CC1,-12.4
5,COc1cccc(/C=N/NC(=O)c2cccc([N+](=O)[O-])c2)c1OS(=O)(=O)c1ccccc1,-16.2
6,CC(=O)N1c2ccc([N+](=O)[O-])cc2NC(=O)CC1C (centres unmarked),22.2
7,Cc1ccc(C)c(N2CCN(CCCNC(=O)Cn3cc4c(n3)CCCCC4)CC2)c1,-69.3
8,CC1CCN(C2CC(=O)N(c3ccc(Br)cc3Br)C2=O)CC1 (centres unmarked),2.17
9,CCOC(=O)CNC(=O)c1sc2ncnc(N3CCc4ccccc4C3)c2c1C,-36.6
10,O=S(=O)(c1ccc(SCc2ccc(Cl)cc2)nc1)N1CCCC1,-8.21
11,CCc1cc(=O)oc2cc(OS(C)(=O)=O)ccc12,-5.44
12,O=C1CSC(c2ccccc2)N1c1ccc(F)cc1F (centres unmarked),4.37
13,O=C(CN1C(=O)NC(Cc2ccccc2)C1=O)Nc1ccc(F)cc1 (centres unmarked),-7.41
14,COC(=O)c1ccc(C(c2c(N)n(CC(C)C)c(=O)[nH]c2=O)N2CCN(c3ccccc3)CC2)cc1 (centres unmarked),-8.97
15,O=C(COc1ccc2ccccc2c1)N/N=C/C1CC=CCC1 (centres unmarked),1.93
16,Cc1ccc(-n2c(=O)[nH]c3c(C(N)=O)nc(CC(C)C)nc32)cc1,4.8
17,O=C(c1cccc(C(F)(F)F)c1)C1CCCN(Cc2ccccc2O)C1 (centres unmarked),-29
18,COc1ccc(C(=O)NCc2nnc(SCC(=O)N3CCOCC3)o2)cc1OC,13.7
19,CCCCCCc1nnc(N)s1,-0.995
20,COc1ccc2c(C)c(C)c(=O)oc2c1OC,3.4
21,CCc1noc(C)c1C(=O)N1CCOCC1,14.4
22,CCCOc1ccc(C2C(C(=O)c3cc4ccccc4o3)=C(O)C(=O)N2c2cc(C)on2)cc1OC (centres unmarked),25.3
23,N#Cc1cccc(Nc2c3c(nc4ccccc24)CCC3)c1,-72.2
